Of roughly 7,900 targets only a part is listed; those with a hit were picked by preference. About 0.6% of all pairs of compound and target were hits.
Legend:
Test in all cases: log2 fold change, soluble protein after heating vs DMSO (PISA); higher = thermal stabilisation; K562 cells, 10 uM, 30 min; active = over 0.2 and 3.5 SD of the protein, either way, in both replicates (recomputed)
[1] = compound: C1=CC=C(C=C1)[C@H](COC2=CC3=C(C=C2)NC(=O)N3)NC(=O)C4=CC=CN(C4=O)CC5=CC(=C(C=C5)F)F
Procedure, shortened: (§1)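 Values are thermal stability changes relative to control samples and are taken from duplicates. They are stated as log2 fold changes. Before quantification by TMTpro 16plex LC-MS/MS with equalised channel sums, K562 cells at 2×10^6 cells/mL were treated with 10 μM compound for 30 min, heated in aliquots for 3 min across 48°C-58°C, pooled, extracted in PBS with 0.5% NP-40 at 4°C, and centrifuged at 21,000xg for 90 min to give the soluble supernatant.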

[2] = compound: CC1=C(SC2=C1C(=N[C@H](C3=NN=C(N32)C)CC(=O)N)C4=CC=C(C=C4)Cl)C
Procedure, shortened: as §1

[3] = compound: CC1=C2C(=CC=C1)N=C(N(C2=O)C3=CC=CC=C3C)CN4C=NC5=C(N=CN=C54)N
Procedure, shortened: as §1

[4] = compound: Cc1sc2c(c1C)C(c1ccc(Cl)cc1)=N[C@@H](CC(=O)OC(C)(C)C)c1nnc(C)n1-2
Procedure, shortened: as §1

[5] = compound: c1ccc([C@@H]2C[C@H]2NC2CCNCC2)cc1
Procedure, shortened: as §1

Measured: log2 fold change

PLBD1 (UniProt Q6P4A8)
inactive: [1] 0.005 | [2] -0.011 | [3] -0.018 | [4] -0.006 | [5] 0.013

PRKAR1B (UniProt P31321)
inactive: [1] 0.21 | [2] -0.026 | [3] 0.059 | [4] 0.019 | [5] -0.061

PYGL (UniProt P06737)
Chain of UniProt P06737 (P06737 whole entry, looked up): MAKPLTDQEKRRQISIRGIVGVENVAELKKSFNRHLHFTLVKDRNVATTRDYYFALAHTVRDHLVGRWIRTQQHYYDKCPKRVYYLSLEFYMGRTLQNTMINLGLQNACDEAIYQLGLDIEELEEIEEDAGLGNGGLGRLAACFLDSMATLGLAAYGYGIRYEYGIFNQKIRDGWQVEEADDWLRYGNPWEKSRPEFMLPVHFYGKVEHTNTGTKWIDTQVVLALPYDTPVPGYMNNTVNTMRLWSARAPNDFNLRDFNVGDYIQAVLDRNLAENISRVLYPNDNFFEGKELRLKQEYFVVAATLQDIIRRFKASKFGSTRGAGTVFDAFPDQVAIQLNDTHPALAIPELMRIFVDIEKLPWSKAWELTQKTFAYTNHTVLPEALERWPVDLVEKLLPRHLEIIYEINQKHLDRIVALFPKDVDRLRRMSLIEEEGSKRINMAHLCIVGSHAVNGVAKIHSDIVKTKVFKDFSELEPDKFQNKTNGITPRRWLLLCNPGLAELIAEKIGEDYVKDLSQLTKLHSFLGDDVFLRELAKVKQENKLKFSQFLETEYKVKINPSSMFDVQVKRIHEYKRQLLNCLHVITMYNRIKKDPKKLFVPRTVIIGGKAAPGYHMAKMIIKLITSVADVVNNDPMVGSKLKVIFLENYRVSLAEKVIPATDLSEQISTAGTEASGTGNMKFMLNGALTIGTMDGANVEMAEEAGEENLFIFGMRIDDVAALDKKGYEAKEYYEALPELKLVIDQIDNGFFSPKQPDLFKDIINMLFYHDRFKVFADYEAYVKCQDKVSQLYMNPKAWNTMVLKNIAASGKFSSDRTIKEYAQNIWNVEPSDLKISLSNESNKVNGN
inactive: [1] 0.006 | [2] 0.047 | [3] 0.026 | [4] 0.006 | [5] -0.032

PPP1CA (UniProt P62136)
inactive: [1] 0.003 | [2] 0.022 | [3] 0.025 | [4] 0.016 | [5] 0.015

PFAS (UniProt O15067)
Chain of UniProt O15067 (O15067 whole entry, looked up): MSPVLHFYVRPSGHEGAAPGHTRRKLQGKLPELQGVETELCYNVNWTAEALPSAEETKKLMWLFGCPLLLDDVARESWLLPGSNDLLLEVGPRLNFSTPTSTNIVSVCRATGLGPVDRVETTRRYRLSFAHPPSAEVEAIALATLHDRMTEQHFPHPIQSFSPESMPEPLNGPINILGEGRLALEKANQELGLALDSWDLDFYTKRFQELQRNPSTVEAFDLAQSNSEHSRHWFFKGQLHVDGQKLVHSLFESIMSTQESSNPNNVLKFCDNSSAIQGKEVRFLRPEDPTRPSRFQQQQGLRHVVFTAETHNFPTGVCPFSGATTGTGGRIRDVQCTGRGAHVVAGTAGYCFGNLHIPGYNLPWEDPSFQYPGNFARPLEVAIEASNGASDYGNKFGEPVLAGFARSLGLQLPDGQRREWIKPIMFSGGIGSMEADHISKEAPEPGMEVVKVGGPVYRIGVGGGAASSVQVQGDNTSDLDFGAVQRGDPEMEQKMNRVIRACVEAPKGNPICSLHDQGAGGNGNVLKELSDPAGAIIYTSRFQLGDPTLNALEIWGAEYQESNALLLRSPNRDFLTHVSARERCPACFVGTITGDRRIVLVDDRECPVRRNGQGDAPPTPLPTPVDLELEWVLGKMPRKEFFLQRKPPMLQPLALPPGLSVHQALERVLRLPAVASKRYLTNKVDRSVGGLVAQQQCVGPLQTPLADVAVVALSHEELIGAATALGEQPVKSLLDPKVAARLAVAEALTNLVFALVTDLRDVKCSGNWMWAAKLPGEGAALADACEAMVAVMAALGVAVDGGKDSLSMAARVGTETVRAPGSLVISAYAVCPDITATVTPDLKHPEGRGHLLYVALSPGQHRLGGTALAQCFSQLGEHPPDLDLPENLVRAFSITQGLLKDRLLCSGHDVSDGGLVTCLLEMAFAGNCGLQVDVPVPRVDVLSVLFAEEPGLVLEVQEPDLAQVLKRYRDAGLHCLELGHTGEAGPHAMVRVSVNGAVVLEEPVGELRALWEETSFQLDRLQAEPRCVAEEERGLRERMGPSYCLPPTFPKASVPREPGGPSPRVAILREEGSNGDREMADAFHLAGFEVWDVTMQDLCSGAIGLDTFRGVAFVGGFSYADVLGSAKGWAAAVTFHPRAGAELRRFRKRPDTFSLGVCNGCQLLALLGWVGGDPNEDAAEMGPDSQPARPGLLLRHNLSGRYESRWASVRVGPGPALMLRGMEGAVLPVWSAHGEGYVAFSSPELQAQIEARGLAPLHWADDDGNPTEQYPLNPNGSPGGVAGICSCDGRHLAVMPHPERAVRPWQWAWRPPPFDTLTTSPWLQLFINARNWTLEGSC
inactive: [1] -0.08 | [2] 0.021 | [3] 0.144 | [4] 0.014 | [5] -0.065

PTMA (UniProt P06454)
Chain of UniProt P06454 (P06454 whole entry, looked up): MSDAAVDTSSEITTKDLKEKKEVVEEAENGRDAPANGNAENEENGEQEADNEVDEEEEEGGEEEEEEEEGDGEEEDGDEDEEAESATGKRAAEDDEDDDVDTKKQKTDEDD
inactive: [1] 0.029 | [2] 0.017 | [3] -0.105 | [4] -0.166 | [5] -0.009

PCBP1 (UniProt Q15365)
inactive: [1] -0.045 | [2] 0.047 | [3] 0.048 | [4] -0.03 | [5] 0

PPP1R14A (UniProt Q96A00)
Chain of UniProt Q96A00 (Q96A00 whole entry, looked up): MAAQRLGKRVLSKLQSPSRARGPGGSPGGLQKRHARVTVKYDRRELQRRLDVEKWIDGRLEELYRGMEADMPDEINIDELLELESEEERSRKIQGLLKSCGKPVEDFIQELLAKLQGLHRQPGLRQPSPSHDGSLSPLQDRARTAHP
inactive: [1] 0.011 | [2] 0.009 | [3] -0.002 | [4] 0.061 | [5] -0.013

PIP4P1 isoform 2 (UniProt Q86T03)
Chain of UniProt Q86T03 (Q86T03 whole entry, looked up): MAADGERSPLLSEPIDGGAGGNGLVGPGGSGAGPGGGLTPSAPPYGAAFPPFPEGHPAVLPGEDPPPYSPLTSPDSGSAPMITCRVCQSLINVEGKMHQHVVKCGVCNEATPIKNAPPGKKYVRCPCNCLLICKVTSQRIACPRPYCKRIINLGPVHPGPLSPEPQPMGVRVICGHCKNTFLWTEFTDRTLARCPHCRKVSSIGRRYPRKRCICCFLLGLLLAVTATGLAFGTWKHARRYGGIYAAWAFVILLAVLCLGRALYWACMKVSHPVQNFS
inactive: [1] -0.016 | [2] -0.106 | [3] -0.118 | [4] -0.002 | [5] 0.05

PURA (UniProt Q00577)
inactive: [1] 0.116 | [2] -0.403 | [3] -0.092 | [4] 0.298 | [5] 0.043

PAK4 (UniProt O96013)
inactive: [1] -0.005 | [2] 0.045 | [3] 0.102 | [4] -0.02 | [5] -0.016

PSMC6 (UniProt P62333)
Chain of UniProt P62333 (P62333 whole entry, looked up): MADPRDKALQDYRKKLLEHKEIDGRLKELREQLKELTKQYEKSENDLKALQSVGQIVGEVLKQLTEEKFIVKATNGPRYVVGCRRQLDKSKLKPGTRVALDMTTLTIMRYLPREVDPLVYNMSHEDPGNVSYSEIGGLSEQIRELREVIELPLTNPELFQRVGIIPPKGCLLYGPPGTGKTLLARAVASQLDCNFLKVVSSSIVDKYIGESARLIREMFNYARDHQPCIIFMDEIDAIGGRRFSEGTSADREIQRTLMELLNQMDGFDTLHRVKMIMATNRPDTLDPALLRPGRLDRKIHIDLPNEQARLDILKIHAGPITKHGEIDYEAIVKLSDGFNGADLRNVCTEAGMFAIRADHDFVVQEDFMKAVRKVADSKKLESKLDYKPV
inactive: [1] 0.04 | [2] -0.087 | [3] -0.037 | [4] 0.017 | [5] 0.006

PTK2B (UniProt Q14289)
inactive: [1] -0.105 | [2] -0.098 | [3] 0.194 | [4] 0 | [5] -0.013

PPP2R5A (UniProt Q15172)
inactive: [1] -0.036 | [2] 0.07 | [3] -0.006 | [4] -0.08 | [5] -0.08

PUM1 isoform 3 (UniProt Q14671)
inactive: [1] 0.004 | [2] -0.036 | [3] 0.056 | [4] 0.025 | [5] -0.049

PSMD3 (UniProt O43242)
inactive: [1] 0.028 | [2] -0.055 | [3] -0.006 | [4] -0.023 | [5] -0.011

PHAX (UniProt Q9H814)
inactive: [1] 0.014 | [2] -0.019 | [3] -0.015 | [4] -0.024 | [5] 0.022

PDE2A (UniProt O00408)
inactive: [1] 0.079 | [2] 0.08 | [3] 0.16 | [4] -0.024 | [5] 0.065

PLCL1 (UniProt Q15111)
Chain of UniProt Q15111 (Q15111 whole entry, looked up): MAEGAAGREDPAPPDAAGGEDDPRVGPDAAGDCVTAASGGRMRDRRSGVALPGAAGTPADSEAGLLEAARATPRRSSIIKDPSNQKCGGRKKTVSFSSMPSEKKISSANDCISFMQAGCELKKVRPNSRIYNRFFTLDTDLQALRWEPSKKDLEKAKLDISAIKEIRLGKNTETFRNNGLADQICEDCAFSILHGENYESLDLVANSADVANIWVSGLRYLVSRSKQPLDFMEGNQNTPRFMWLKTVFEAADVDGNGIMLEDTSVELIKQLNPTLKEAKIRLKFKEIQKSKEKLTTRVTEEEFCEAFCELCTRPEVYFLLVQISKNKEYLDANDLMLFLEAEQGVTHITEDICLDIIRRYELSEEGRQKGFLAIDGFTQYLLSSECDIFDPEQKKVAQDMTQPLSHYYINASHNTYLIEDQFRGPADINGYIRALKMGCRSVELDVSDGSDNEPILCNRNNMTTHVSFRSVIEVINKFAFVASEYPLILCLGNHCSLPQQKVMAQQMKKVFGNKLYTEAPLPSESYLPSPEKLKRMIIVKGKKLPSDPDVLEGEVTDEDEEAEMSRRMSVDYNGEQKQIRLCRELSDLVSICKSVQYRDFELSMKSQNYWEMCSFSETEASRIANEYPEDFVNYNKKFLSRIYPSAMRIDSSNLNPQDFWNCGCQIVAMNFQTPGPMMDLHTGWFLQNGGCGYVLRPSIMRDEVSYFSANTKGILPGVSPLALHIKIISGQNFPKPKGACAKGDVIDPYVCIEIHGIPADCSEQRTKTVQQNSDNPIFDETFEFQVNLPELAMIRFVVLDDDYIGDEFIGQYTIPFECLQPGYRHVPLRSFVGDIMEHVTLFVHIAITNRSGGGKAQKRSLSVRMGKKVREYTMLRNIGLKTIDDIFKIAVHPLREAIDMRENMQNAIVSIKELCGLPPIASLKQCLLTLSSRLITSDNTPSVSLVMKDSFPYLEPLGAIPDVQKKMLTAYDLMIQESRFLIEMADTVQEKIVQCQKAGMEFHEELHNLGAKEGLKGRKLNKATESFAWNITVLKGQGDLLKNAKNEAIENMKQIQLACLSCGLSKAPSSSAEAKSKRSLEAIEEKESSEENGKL
inactive: [1] 0.12 | [2] 0.073 | [3] 0.165 | [4] -0.029 | [5] 0.052

PIR (UniProt O00625)
Chain of UniProt O00625 (O00625 whole entry, looked up): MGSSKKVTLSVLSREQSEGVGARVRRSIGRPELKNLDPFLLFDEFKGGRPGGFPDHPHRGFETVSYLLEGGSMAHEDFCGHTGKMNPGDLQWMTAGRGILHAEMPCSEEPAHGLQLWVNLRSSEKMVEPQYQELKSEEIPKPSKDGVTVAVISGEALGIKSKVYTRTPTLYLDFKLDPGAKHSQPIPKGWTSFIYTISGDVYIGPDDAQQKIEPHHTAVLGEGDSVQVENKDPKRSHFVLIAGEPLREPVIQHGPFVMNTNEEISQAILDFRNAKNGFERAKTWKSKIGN
inactive: [1] 0.016 | [2] 0.064 | [3] 0.027 | [4] -0.029 | [5] 0.002

PPP2R5C isoform 5 (UniProt Q13362)
inactive: [1] -0.039 | [2] 0.001 | [3] 0.084 | [4] -0.067 | [5] -0.029

POM121 (UniProt Q96HA1)
inactive: [1] 0.023 | [2] -0.033 | [3] 0.026 | [4] 0.054 | [5] -0.002

POLD3 (UniProt Q15054)
Chain of UniProt Q15054 (Q15054 whole entry, looked up): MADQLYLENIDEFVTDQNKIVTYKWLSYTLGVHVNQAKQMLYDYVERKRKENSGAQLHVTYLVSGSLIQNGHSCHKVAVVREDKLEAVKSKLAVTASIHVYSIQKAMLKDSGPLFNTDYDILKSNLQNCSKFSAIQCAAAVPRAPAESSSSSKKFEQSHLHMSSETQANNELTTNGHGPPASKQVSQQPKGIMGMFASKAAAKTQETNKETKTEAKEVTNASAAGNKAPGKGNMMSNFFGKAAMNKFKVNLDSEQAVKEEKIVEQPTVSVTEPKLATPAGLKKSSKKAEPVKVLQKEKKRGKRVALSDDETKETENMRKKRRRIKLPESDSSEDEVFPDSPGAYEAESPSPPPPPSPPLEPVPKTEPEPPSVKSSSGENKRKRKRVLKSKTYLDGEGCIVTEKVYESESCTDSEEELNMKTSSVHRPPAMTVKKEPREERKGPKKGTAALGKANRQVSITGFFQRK
inactive: [1] -0.027 | [2] 0.14 | [3] 0.104 | [4] -0.037 | [5] -0.009

PSMC4 (UniProt P43686)
inactive: [1] 0.022 | [2] -0.117 | [3] -0.022 | [4] 0.006 | [5] 0.001
